Experimental findings from PubChem BioAssay (Tox21) are described below.

Each structure is given as a SMILES string. A number with no mark means an inactive call. Calls come from the whole dose curve; as a rule, active = well fitted curve in the direction sought with a large enough effect in the repeat runs; inconclusive = weak or mixed curves; inactive = no such curve, though single readings can be large; an effect the other way counts as inactive or inconclusive. Inconclusive results are not listed.
% is set by controls: 0 for no effect and ±100 for the full control effect.

The first experiment is described as follows: Caspase-3/7 induction in CHO-K1 cells by small molecules, qHTS cell viability counter screen (AID 1346979). Note: nearly all actives have a fitted effect of over 35% in size. To be noted: CellTiter-Fluor fluorescence, 17 h; series mostly up to 92.4 µM; activity change, negative = cytotoxicity: at the top concentration. An outline of the steps: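 Cytotoxicity counter screen run in parallel with the caspase-3/7 assay: CHO-K1 cells, 16hr compound treatment at 37C, then CellTiter-Fluor for 1hr before fluorescence reading.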
On the technique in general: Quantitative high-throughput screening tests each substance at several concentrations.
For the compound `OC[C@@H](O)[C@H](O)[C@@H](O)[C@@H](O)CO`, the “activity change, negative = cytotoxicity” value was -0.889%.
Consider `CCCCCCCC/C=C\CCCCCCCC(=O)OC[C@@H](O)[C@H]1OC[C@H](O)[C@H]1O`, for which the “activity change, negative = cytotoxicity” value is -0.927%.
The same measure, in the same setting: under `O=C(O)CCNC(=O)c1ccccc1` stands 0.101% [at 42.5 µM]; under `Nc1nc(=O)n([C@@H]2O[C@H](CO)[C@@H](O)[C@@H]2F)cc1I`, -3.63% [at 42.5 µM].
The same measure, in the same setting: to `CC(C)CCC(=O)CCC(C)C` belongs 8.82%; to `CC(C)C(=O)c1ccccc1`, 7.33%.
Same read-out and setting: to `FC(F)(F)/C(=N\OCC1OCCO1)c1ccc(Cl)cc1` belongs -3.6%; to `OCCCCCCCl`, 5.53%.
Consider `CCCCCC(=O)OCC`, for which the “activity change, negative = cytotoxicity” value was 8.42%.
Turning to `CN=C(NC#N)NCCSCc1csc(N=C(N)N)n1`, the “activity change, negative = cytotoxicity” value was 0.226% [at 42.5 µM].
With `CCCCCCCCOC(C)=O`, the “activity change, negative = cytotoxicity” value was 8.37%.
Turning to `C=CCOC(=O)c1ccc(C(=O)OCC=C)c(C(=O)OCC=C)c1`, the “activity change, negative = cytotoxicity” value is -3.84%.
Still for that read-out and setting: to `CC(C)COC(=O)/C=C/c1ccccc1` belongs -1.95%.
Take `CCN(CCO)c1cccc(C)c1`: the “activity change, negative = cytotoxicity” value is 9.41%.
Turning to `C[N+](C)(C)CC(O)CCl` (stereo not drawn), the “activity change, negative = cytotoxicity” value was -1.56%.
Turning to `CCCCCCCCCCCCC`, the “activity change, negative = cytotoxicity” value is -0.498%.
On the same count and under the same terms, to `Nc1ccc(S(=O)(=O)Nc2ccccn2)cc1` belongs 2.24% [at 42.5 µM].
Still for that read-out and setting: to `CCC1COC(=O)O1` (stereo not drawn) belongs -0.871%; to `CCCCCCCCCCC`, 7.18%; to `CC1CCC(C(C)(C)S)C(=O)C1` (stereo not drawn), 1.63%.
Consider `CC1=CC[C@H](CC=O)C1(C)C`, for which the “activity change, negative = cytotoxicity” value was 4.14%.
With `CCCCOC(=O)[C@@H](C)Oc1ccc(Oc2ccc(C(F)(F)F)cn2)cc1`, the “activity change, negative = cytotoxicity” value is -3.46%.
On the same count and under the same terms, under `CCC(O)C(C)(C)C` (stereo not drawn) stands -4.65%.
As to `O=C(Oc1ccccc1C(=O)O)c1ccccc1O`, the “activity change, negative = cytotoxicity” value was -2.69% [at 42.5 µM].
Same read-out and setting: to `CCOC(=O)CC#N` belongs 4.3%; to `C=CCOCC(CO)(COCC=C)COCC=C`, 4.96% [at 42.5 µM]; to `NC(=O)NC(=O)Cc1ccccc1`, 3.74% [at 42.5 µM].
For the compound `O=C1CC[C@H](C(=O)N2CCCCC2)N1`, the “activity change, negative = cytotoxicity” value was 2.33% [at 42.5 µM].
Still for that read-out and setting: to `COc1ccc(NS(=O)(=O)c2ccc(N)cc2)nn1` belongs 6.26% [at 42.5 µM]; to `COC(OC)C(C)c1ccccc1` (stereo not drawn), 6.19%.
The same measure, in the same setting: under `CC(=O)c1ccc2c(c1)CCCC2` stands 5.57%.
Still for that read-out and setting: under `O=CN1CCOCC1` stands 7.86%; under `CN[C@@H]1[C@H](O)[C@H](NC)[C@H]2O[C@@]3(O)C(=O)C[C@@H](C)O[C@H]3O[C@@H]2[C@H]1O`, 1.91% [at 42.5 µM].
For `C[C@H](CCC(=O)O)[C@H]1CC[C@H]2[C@@H]3[C@H](O)C[C@@H]4C[C@H](O)CC[C@]4(C)[C@H]3C[C@H](O)[C@]12C`, the “activity change, negative = cytotoxicity” value was 2.57% [at 42.5 µM].
On the same count and under the same terms, to `CCc1nccnc1C` belongs 3.23%; to `CCN(Cc1cccc(S(=O)(=O)O)c1)c1ccccc1`, 0.216%.

Another experiment is described as follows: Caspase-3/7 induction in CHO-K1 cells by small molecules, qHTS assay (AID 1346980). Note: nearly all actives have a fitted effect of over 15% in size. To be noted: CHO-K1 caspase-3/7 induction, Caspase-Glo luminescence, 17 h; series mostly up to 92.4 µM; caspase-3/7 activation: at the top concentration. An outline of the steps: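 Wild-type cells were seeded at 1,500 per well and settled 5 hr at 37 C, 5% CO2, then exposed to DMSO-dissolved compounds for 17 hr. Caspase-Glo 3/7 reagent was added, and luminescence was read after 30min at room temperature.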
`OC[C@@H](O)[C@H](O)[C@@H](O)[C@@H](O)CO`: the “caspase-3/7 activation” value is -0.232%.
With `CCCCCCCC/C=C\CCCCCCCC(=O)OC[C@@H](O)[C@H]1OC[C@H](O)[C@H]1O`, the “caspase-3/7 activation” value was -0.756%.
Take `O=C(O)CCNC(=O)c1ccccc1`: the “caspase-3/7 activation” value is -0.717% [at 42.5 µM].
As to `CCOC(=O)C(=O)c1csc(NC=O)n1`, the “caspase-3/7 activation” value is 0.736% [at 42.5 µM].
On the same count and under the same terms, to `CC(C)C(=O)c1ccccc1` belongs 1.03%.
As to `FC(F)(F)/C(=N\OCC1OCCO1)c1ccc(Cl)cc1`, the “caspase-3/7 activation” value is 0.425%.
In the case of `OCCCCCCCl`, the “caspase-3/7 activation” value is 0.379%.
On the same count and under the same terms, to `CCCCCC(=O)OCC` belongs 0.581%; to `CN=C(NC#N)NCCSCc1csc(N=C(N)N)n1`, 0.221% [at 42.5 µM].
Same read-out and setting: under `CCCCCCCCOC(C)=O` stands 0.0513%; under `C=CCOC(=O)c1ccc(C(=O)OCC=C)c(C(=O)OCC=C)c1`, 0.594%.
Regarding `CCN(CCO)c1cccc(C)c1`, the “caspase-3/7 activation” value was 0.811%.
`Nc1ccc(S(=O)(=O)Nc2ccccn2)cc1`: the “caspase-3/7 activation” value was 0.351% [at 42.5 µM].
For `CCC1COC(=O)O1` (stereo not drawn), the “caspase-3/7 activation” value is 0.547%.
As to `CCCCCCCCCCC`, the “caspase-3/7 activation” value is 0.99%.
Consider `CC1CCC(C(C)(C)S)C(=O)C1` (stereo not drawn), for which the “caspase-3/7 activation” value is -0.129%.
In the case of `CCC(O)C(C)(C)C` (stereo not drawn), the “caspase-3/7 activation” value is 1.44%.
Still for that read-out and setting: under `O=C(Oc1ccccc1C(=O)O)c1ccccc1O` stands 0.121% [at 42.5 µM]; under `CCOC(=O)CC#N`, 0.438%.
In the case of `C=CCOCC(CO)(COCC=C)COCC=C`, the “caspase-3/7 activation” value is -0.0121% [at 42.5 µM].
For the compound `NC(=O)NC(=O)Cc1ccccc1`, the “caspase-3/7 activation” value is -1.08% [at 42.5 µM].
On the same count and under the same terms, to `O=C1CC[C@H](C(=O)N2CCCCC2)N1` belongs 0.0682% [at 42.5 µM]; to `COc1ccc(NS(=O)(=O)c2ccc(N)cc2)nn1`, 0.797% [at 42.5 µM].
The same measure, in the same setting: under `COC(OC)C(C)c1ccccc1` (stereo not drawn) stands 0.102%; under `CC(=O)c1ccc2c(c1)CCCC2`, 3.81%; under `O=CN1CCOCC1`, -0.665%.
On the same count and under the same terms, to `CN[C@@H]1[C@H](O)[C@H](NC)[C@H]2O[C@@]3(O)C(=O)C[C@@H](C)O[C@H]3O[C@@H]2[C@H]1O` belongs 0.186% [at 42.5 µM].
Take `C[C@H](CCC(=O)O)[C@H]1CC[C@H]2[C@@H]3[C@H](O)C[C@@H]4C[C@H](O)CC[C@]4(C)[C@H]3C[C@H](O)[C@]12C`: the “caspase-3/7 activation” value was -0.0813% [at 42.5 µM].
With `CCc1nccnc1C`, the “caspase-3/7 activation” value was 0.0218%.
On the same count and under the same terms, under `CCN(Cc1cccc(S(=O)(=O)O)c1)c1ccccc1` stands -1.36%.

A further experiment can be described thus: Caspase-3/7 induction in HepG2 cells by small molecules, qHTS cell viability counter screen (AID 1346981). Note: nearly all actives have a fitted effect of over 30% in size. To be noted: CellTiter-Fluor fluorescence, 17 h; series mostly up to 92.4 µM; activity change, negative = cytotoxicity: at the top concentration. An outline of the steps: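 Wild-type HepG2 cells (2,000/well) were allowed to settle for 5 hr at 37 C, 5% CO2, then dosed with compounds in DMSO by pin transfer. After 16 hr at 37 C, CellTiter-Fluor was added and fluorescence read 1 hr later.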
Turning to `OC[C@@H](O)[C@H](O)[C@@H](O)[C@@H](O)CO`, the “activity change, negative = cytotoxicity” value is -1.02%.
Same read-out and setting: to `CCCCCCCC/C=C\CCCCCCCC(=O)OC[C@@H](O)[C@H]1OC[C@H](O)[C@H]1O` belongs 1.06%.
Still for that read-out and setting: under `O=C(O)CCNC(=O)c1ccccc1` stands 0.847% [at 42.5 µM]; under `Nc1nc(=O)n([C@@H]2O[C@H](CO)[C@@H](O)[C@@H]2F)cc1I`, 0.831% [at 42.5 µM]; under `CC(C)CCC(=O)CCC(C)C`, 2.36%.
In the case of `CCOC(=O)C(=O)c1csc(NC=O)n1`, the “activity change, negative = cytotoxicity” value was 8.33% [at 42.5 µM].
For `CC(C)C(=O)c1ccccc1`, the “activity change, negative = cytotoxicity” value is -0.357%.
For `FC(F)(F)/C(=N\OCC1OCCO1)c1ccc(Cl)cc1`, the “activity change, negative = cytotoxicity” value was 1.58%.
As for `OCCCCCCCl`, the “activity change, negative = cytotoxicity” value is -0.588%.
With `CCCCCC(=O)OCC`, the “activity change, negative = cytotoxicity” value was 3.66%.
In the case of `CN=C(NC#N)NCCSCc1csc(N=C(N)N)n1`, the “activity change, negative = cytotoxicity” value is -6.5% [at 42.5 µM].
Turning to `CCCCCCCCOC(C)=O`, the “activity change, negative = cytotoxicity” value was 4.16%.
For the compound `C=CCOC(=O)c1ccc(C(=O)OCC=C)c(C(=O)OCC=C)c1`, the “activity change, negative = cytotoxicity” value is -0.776%.
For the compound `CC(C)COC(=O)/C=C/c1ccccc1`, the “activity change, negative = cytotoxicity” value was 0.309%.
On the same count and under the same terms, to `CCN(CCO)c1cccc(C)c1` belongs 4.89%; to `C[N+](C)(C)CC(O)CCl` (stereo not drawn), -1.34%; to `CCCCCCCCCCCCC`, -0.721%.
Turning to `Nc1ccc(S(=O)(=O)Nc2ccccn2)cc1`, the “activity change, negative = cytotoxicity” value is -1.47% [at 42.5 µM].
On the same count and under the same terms, to `CCC1COC(=O)O1` (stereo not drawn) belongs -0.908%; to `CCCCCCCCCCC`, -1.41%; to `CC1=CC[C@H](CC=O)C1(C)C`, 2.33%.
Still for that read-out and setting: to `CCCCOC(=O)[C@@H](C)Oc1ccc(Oc2ccc(C(F)(F)F)cn2)cc1` belongs -0.109%; to `CCC(O)C(C)(C)C` (stereo not drawn), -2.4%.
Turning to `O=C(Oc1ccccc1C(=O)O)c1ccccc1O`, the “activity change, negative = cytotoxicity” value was -4.07% [at 42.5 µM].
In the case of `CCOC(=O)CC#N`, the “activity change, negative = cytotoxicity” value is 4.83%.
As for `C=CCOCC(CO)(COCC=C)COCC=C`, the “activity change, negative = cytotoxicity” value is 1.76% [at 42.5 µM].
In the case of `NC(=O)NC(=O)Cc1ccccc1`, the “activity change, negative = cytotoxicity” value is 4.45% [at 42.5 µM].
Same read-out and setting: under `O=C1CC[C@H](C(=O)N2CCCCC2)N1` stands 0.0713% [at 42.5 µM]; under `COc1ccc(NS(=O)(=O)c2ccc(N)cc2)nn1`, 2.79% [at 42.5 µM]; under `COC(OC)C(C)c1ccccc1` (stereo not drawn), 5.05%.
Same read-out and setting: under `CC(=O)c1ccc2c(c1)CCCC2` stands 0.365%; under `O=CN1CCOCC1`, 3.71%; under `CN[C@@H]1[C@H](O)[C@H](NC)[C@H]2O[C@@]3(O)C(=O)C[C@@H](C)O[C@H]3O[C@@H]2[C@H]1O`, -0.954% [at 42.5 µM].
`COC(/C=C(\C)CCC=C(C)C)OC`: the “activity change, negative = cytotoxicity” value was 5.12%.
On the same count and under the same terms, under `C[C@H](CCC(=O)O)[C@H]1CC[C@H]2[C@@H]3[C@H](O)C[C@@H]4C[C@H](O)CC[C@]4(C)[C@H]3C[C@H](O)[C@]12C` stands -0.0205% [at 42.5 µM]; under `CCc1nccnc1C`, 1.46%.
On the same count and under the same terms, under `CCN(Cc1cccc(S(=O)(=O)O)c1)c1ccccc1` stands -1.68%.
